# Only a selection was taken, and the strongest signals are over-represented in it overall.
# B1: PX14343E-bfa-545-24-545 (Bacteroides fragilis) (protein)
# chain: LDRYPQEELSDGSFWKTPDDANKVVSDLYGYLSTWDQDNDINSDNATMGIKWAAGNVSKGIYDPADQGWSGDYANVRQCNLILSKIDEIPDYPEADKTKALGQVYFFRAYIYFNLIRSFGDVPYIDKPLDLKDMEGITRMPRAEVYEKIMADFDKAIAALPTEWGASDYGRVTKGAAMAMKARAALYYGNWDTAATEAKNVMDLGLYELYDKDNTGKYAELFWEKADGCDEFILVTQFNYPDKTHYLMGWECFPTKGWGGMNPTQSLVDAFEDSEGAPISKSKIYDPTDPFKNRDPRLEVDILHDGEEMYGVTIKVAPLASSGSTGINQHNDATETGYYGQKWLDPSLDPLSDGWNMGKDWVHIRYAEVLLTYAEAKNELQGLDPEAFDAVNQVRRRVGMPELQNTDPSKPTYCATQDDLRQRIRNEWRVEFCLEGGKRMWDIRRWGIAKDVLNAPFEGLKYKIVDNPNDPDKKVDGGKMCILYQGDPIILSGSRYSDNNYLFPVPQSEIDLNPALTQNPGY
# Experiments:
# Assay in all cases: glycan array binding signal (z-score within array); higher = stronger binding
# Settings in all cases: glycan notation: IUPAC condensed, linker removed
# [1] = target: Fuc(a1-2)Gal(b1-3)GalNAc(b1-3)Gal(a1-4)Gal(b1-4)Glc
# Summary of the method: (§1)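 The binding signal is a Z-score computed within each array and averaged over linkers. Arrays of the same protein sequence at different concentrations or buffers were also averaged together. Data originate from 3228 arrays in the Consortium for Functional Glycomics database, kept only where the protein sequence was available.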
# [2] = target: Fuc(a1-2)Gal(b1-4)GlcNAc(b1-2)[Fuc(a1-2)Gal(b1-4)GlcNAc(b1-4)]Man(a1-3)[Fuc(a1-2)Gal(b1-4)GlcNAc(b1-2)Man(a1-6)]Man(b1-4)GlcNAc(b1-4)GlcNAc
# Summary of the method: as §1
# [3] = target: Fuc(a1-2)Gal(b1-4)[Fuc(a1-3)]GlcNAc
# Summary of the method: as §1
# [4] = target: Fuc(a1-2)Gal(b1-4)[Fuc(a1-3)]GlcNAc(b1-2)Man(a1-3)[Fuc(a1-2)Gal(b1-4)[Fuc(a1-3)]GlcNAc(b1-2)Man(a1-6)]Man(b1-4)GlcNAc(b1-4)[Fuc(a1-6)]GlcNAc
# Summary of the method: as §1
# [5] = target: Fuc(a1-2)[Gal(a1-3)]Gal(b1-3)GalNAc(b1-3)Gal(a1-4)Gal(b1-4)Glc
# Summary of the method: as §1
# [6] = target: Fuc(a1-2)[Gal(a1-3)]Gal(b1-4)GlcNAc
# Summary of the method: as §1
# [7] = target: Fuc(a1-2)[GalNAc(a1-3)]Gal(b1-4)GlcNAc(b1-3)GalNAc
# Summary of the method: as §1
# [8] = target: Fuc(a1-2)[GalNAc(a1-3)]Gal(b1-4)GlcNAc(b1-6)GalNAc
# Summary of the method: as §1
# [9] = target: Fuc(a1-3)[Gal(b1-4)]GlcNAc(b1-2)Man(a1-3)[Fuc(a1-3)[Gal(b1-4)]GlcNAc(b1-2)Man(a1-6)]Man(b1-4)GlcNAc(b1-4)GlcNAc
# Summary of the method: as §1
# [10] = target: Fuc(a1-3)[Gal(b1-4)]GlcNAc(b1-3)GalNAc
# Summary of the method: as §1
# [11] = target: Gal(a1-3)Gal(b1-3)[Fuc(a1-4)]GlcNAc(b1-2)Man(a1-3)[Gal(a1-3)Gal(b1-3)[Fuc(a1-4)]GlcNAc(b1-2)Man(a1-6)]Man(b1-4)GlcNAc(b1-4)GlcNAc
# Summary of the method: as §1
# [12] = target: Gal(a1-3)Gal(b1-4)GlcNAc(b1-2)Man(a1-3)[Gal(a1-3)Gal(b1-4)GlcNAc(b1-2)Man(a1-6)]Man(b1-4)GlcNAc(b1-4)GlcNAc
# Summary of the method: as §1
# [13] = target: Gal(a1-3)Gal(b1-4)[Fuc(a1-3)]GlcNAc(b1-2)Man(a1-3)[Gal(a1-3)Gal(b1-4)[Fuc(a1-3)]GlcNAc(b1-2)Man(a1-6)]Man(b1-4)GlcNAc(b1-4)GlcNAc
# Summary of the method: as §1
# [14] = target: Gal(a1-4)Gal(b1-3)GlcNAc(b1-2)Man(a1-3)[Gal(a1-4)Gal(b1-3)GlcNAc(b1-2)Man(a1-6)]Man(b1-4)GlcNAc(b1-4)GlcNAc
# Summary of the method: as §1
# [15] = target: Gal(b1-3)GlcNAc(b1-2)Man(a1-3)[Gal(b1-3)GlcNAc(b1-2)Man(a1-6)]Man(b1-4)GlcNAc(b1-4)GlcNAc
# Summary of the method: as §1
# [16] = target: Gal(b1-3)GlcNAc(b1-3)Gal(b1-4)GlcNAc
# Summary of the method: as §1
# [17] = target: Gal(b1-3)[Neu5Ac(a2-6)]GlcNAc(b1-4)Gal(b1-4)Glc
# Summary of the method: as §1
# [18] = target: Gal(b1-4)GlcNAc(b1-3)Gal(b1-4)GlcNAc(b1-2)[Gal(b1-4)GlcNAc(b1-3)Gal(b1-4)GlcNAc(b1-6)]Man(a1-6)[Gal(b1-4)GlcNAc(b1-3)Gal(b1-4)GlcNAc(b1-2)Man(a1-3)]Man(b1-4)GlcNAc(b1-4)[Fuc(a1-6)]GlcNAc
# Summary of the method: as §1
# [19] = target: Gal(b1-4)GlcNAc(b1-3)Gal(b1-4)GlcNAc(b1-3)Gal(b1-4)GlcNAc(b1-2)Man(a1-3)[Gal(b1-4)GlcNAc(b1-3)Gal(b1-4)GlcNAc(b1-3)Gal(b1-4)GlcNAc(b1-2)Man(a1-6)]Man(b1-4)GlcNAc(b1-4)GlcNAc
# Summary of the method: as §1
# [20] = target: Gal(b1-4)GlcNAc(b1-3)Gal(b1-4)GlcNAc(b1-3)Gal(b1-4)GlcNAc(b1-2)[Gal(b1-4)GlcNAc(b1-3)Gal(b1-4)GlcNAc(b1-3)Gal(b1-4)GlcNAc(b1-6)]Man(a1-6)[Gal(b1-4)GlcNAc(b1-3)Gal(b1-4)GlcNAc(b1-3)Gal(b1-4)GlcNAc(b1-2)Man(a1-3)]Man(b1-4)GlcNAc(b1-4)[Fuc(a1-6)]GlcNAc
# Summary of the method: as §1
# [21] = target: Gal(b1-4)GlcNAc(b1-3)Gal(b1-4)GlcNAc(b1-3)Gal(b1-4)GlcNAc(b1-3)Gal(b1-4)GlcNAc(b1-2)Man(a1-3)[Gal(b1-4)GlcNAc(b1-3)Gal(b1-4)GlcNAc(b1-3)Gal(b1-4)GlcNAc(b1-3)Gal(b1-4)GlcNAc(b1-2)Man(a1-6)]Man(b1-4)GlcNAc(b1-4)[Fuc(a1-6)]GlcNAc
# Summary of the method: as §1
# [22] = target: Gal(b1-4)GlcNAc(b1-3)Gal(b1-4)GlcNAc(b1-3)[Gal(b1-4)GlcNAc(b1-3)Gal(b1-4)GlcNAc(b1-6)]GalNAc
# Summary of the method: as §1
# [23] = target: Gal(b1-4)GlcNAc(b1-6)[Gal(b1-4)GlcNAc(b1-3)]GalNAc
# Summary of the method: as §1
# Gal6S(b1-4)GlcNAc6S = target: Gal6S(b1-4)GlcNAc6S
# Summary of the method: as §1
# GalNAc(b1-3)GlcNAc = target: GalNAc(b1-3)GlcNAc
# Summary of the method: as §1
# [24] = target: GalNAc(b1-4)GlcNAc(b1-2)Man(a1-3)[GalNAc(b1-4)GlcNAc(b1-2)Man(a1-6)]Man(b1-4)GlcNAc(b1-4)GlcNAc
# Summary of the method: as §1
# Glc(b1-4)Glc = target: Glc(b1-4)Glc
# Summary of the method: as §1
binder,measurement,setting,value
B1,glycan array binding signal (z-score),[1],-0.281
same,glycan array binding signal (z-score),[2],-0.211
same,glycan array binding signal (z-score),[3],-0.665
same,glycan array binding signal (z-score),[4],0.859
same,glycan array binding signal (z-score),[5],-0.61
same,glycan array binding signal (z-score),[6],-0.855
same,glycan array binding signal (z-score),[7],-0.508
same,glycan array binding signal (z-score),[8],0.103
same,glycan array binding signal (z-score),[9],4.63
same,glycan array binding signal (z-score),[10],1.3
same,glycan array binding signal (z-score),[11],2.95
same,glycan array binding signal (z-score),[12],4.55
same,glycan array binding signal (z-score),[13],3.48
same,glycan array binding signal (z-score),[14],2.18
same,glycan array binding signal (z-score),[15],0.652
same,glycan array binding signal (z-score),[16],-0.675
same,glycan array binding signal (z-score),[17],-0.838
same,glycan array binding signal (z-score),[18],1.62
same,glycan array binding signal (z-score),[19],3.79
same,glycan array binding signal (z-score),[20],4.56
same,glycan array binding signal (z-score),[21],2.87
same,glycan array binding signal (z-score),[22],2.88
same,glycan array binding signal (z-score),[23],-0.034
same,glycan array binding signal (z-score),Gal6S(b1-4)GlcNAc6S,-0.429
same,glycan array binding signal (z-score),GalNAc(b1-3)GlcNAc,0.169
same,glycan array binding signal (z-score),[24],1.25
same,glycan array binding signal (z-score),Glc(b1-4)Glc,0.195
